In experiment [1] the test system is Human papillomavirus type 1a protein E7 (residues 44-93). In words: small molecules binding HPV E7 44-93 – biochemical, small-molecule microarray, residues 44-93, 635 nm fluorescence, primary screen (AID 1108).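 Note: E7 fragment applied at 1 µg/mL in TBST for 1 h at 4 C; score combines spot fluorescence with its signal to noise ratio.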 Particulars: fluorescence 635 nm, higher = more signal.
The nature of experiment [2]: hepatitis C replication reporter changes, two-sided – Huh7 cells, luciferase reporter, HCV replication inhibitor project, primary screen (AID 1109).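 Note: huh7 hepatoma cells harbouring a luciferase neomycin HCV replicon reporter; luciferase luminescence as measure of HCV replicon replication; test concentration not given here.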 Conditions: Huh7 HCV replicon luciferase reporter, 48 h; higher = more signal. For orientation: In a reporter assay the amount or activity of a reporter protein is the signal.
In experiment [3] the target is Left-right determination factor 2 (Homo sapiens) (UniProt O00292). As to the kind of experiment: small molecules binding LEFTY2 protein – biochemical, small-molecule microarray, 635 nm fluorescence scan, primary screen (AID 1110). Conditions: higher = more signal.
Experiment [4] addresses Calmodulin-1 (Homo sapiens) (UniProt P0DP23). As to the kind of experiment: small molecules binding calmodulin-1 with EGTA – biochemical, small-molecule microarray, Cy5-labelled CALM1, profiling panel (AID 1111).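 Note: labelled calmodulin applied in Tris saline Tween buffer holding calcium plus EGTA and DTT.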 Particulars: Cy5-CALM1 binding fluorescence, higher = more signal.
Experiment [5] has the same target. In words: small molecules binding Ca-loaded calmodulin-1 – biochemical, small-molecule microarray, Cy5-labelled CALM1, plus calcium, artefact control for SMM control-protein annotation, profiling panel (AID 1112).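 Note: score merges spot fluorescence with signal to noise from triplicate slides.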 Conditions: Cy5-CALM1 binding fluorescence, higher = more signal.
The nature of experiment [6]: probe aWnt5a binding to arrayed compounds – biochemical, biotinylated probe, 635/667 nm fluorescence, primary screen (AID 1113).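 Note: score merges 667 nm fluorescence intensity with signal-to-noise per printed feature.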 Particulars: small-molecule microarray, higher = more signal.
Experiment [7] can be described thus: probe aShh binding to arrayed compounds – biochemical, biotinylated probe, 635/667 nm fluorescence, primary screen (AID 1114).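 Note: probe is biotin-labelled aShh protein from a stem cell growth factor screen; measures binding of labelled protein to compounds printed on the slide; score merges feature fluorescence at 667 nm with signal-to-noise.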 Conditions: small-molecule microarray, higher = more signal.
Experiment [8] is described as follows: probe aNog binding to arrayed compounds – biochemical, biotinylated probe, 635/667 nm fluorescence, primary screen (AID 1115).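 Note: probe is biotinylated aNog protein used at 0.15 µg/mL for 1 h at 4 C; z-score combines 667 nm fluorescence of each spot with its signal to noise.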 Particulars: small-molecule microarray, higher = more signal.
The target of experiment [9] is Torsin-1A-interacting protein 1 (Homo sapiens) (UniProt Q5JTV8). As to the kind of experiment: compound microarray binding of lysate hLAP1 – cell lysate, small-molecule microarray, COS7 lysate, 635/667 nm fluorescence, primary screen (AID 1116). Conditions: 635 nm fluorescence, higher = more signal.
Experiment [10] deals with Alpha-bungarotoxin (Bungarus multicinctus) (UniProt P60615). As to the kind of experiment: compounds binding labelled alpha-BTX control protein – biochemical, small-molecule microarray, Alexa647 label, 635/667 nm fluorescence, artefact control for SMM control protein annotation, profiling panel (AID 1117). Particulars: alpha-BTX-A647 binding fluorescence, higher = more signal.
Sequence of Alpha-bungarotoxin (Bungarus multicinctus) (P60615 whole entry, looked up): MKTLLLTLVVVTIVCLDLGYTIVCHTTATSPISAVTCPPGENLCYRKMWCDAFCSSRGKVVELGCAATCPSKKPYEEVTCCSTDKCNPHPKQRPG

Sequence of Torsin-1A-interacting protein 1 (Homo sapiens) (Q5JTV8 whole entry, looked up): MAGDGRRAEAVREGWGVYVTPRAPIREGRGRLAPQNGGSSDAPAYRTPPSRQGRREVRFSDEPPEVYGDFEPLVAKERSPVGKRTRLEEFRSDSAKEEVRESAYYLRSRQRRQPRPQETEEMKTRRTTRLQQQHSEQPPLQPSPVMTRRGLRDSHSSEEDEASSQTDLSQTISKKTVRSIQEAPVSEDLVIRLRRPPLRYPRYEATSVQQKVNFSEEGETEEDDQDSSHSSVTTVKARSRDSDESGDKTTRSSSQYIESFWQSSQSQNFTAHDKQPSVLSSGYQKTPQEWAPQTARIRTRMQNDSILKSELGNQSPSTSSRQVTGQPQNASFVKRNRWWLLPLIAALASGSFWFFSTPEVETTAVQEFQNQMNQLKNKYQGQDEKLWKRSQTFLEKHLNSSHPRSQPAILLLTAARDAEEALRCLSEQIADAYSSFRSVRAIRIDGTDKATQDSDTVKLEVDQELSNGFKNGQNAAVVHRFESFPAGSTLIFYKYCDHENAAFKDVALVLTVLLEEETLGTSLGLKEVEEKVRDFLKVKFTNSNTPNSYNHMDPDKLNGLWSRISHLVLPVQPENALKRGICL
Sequence of Left-right determination factor 2 (Homo sapiens) (O00292 whole entry, looked up): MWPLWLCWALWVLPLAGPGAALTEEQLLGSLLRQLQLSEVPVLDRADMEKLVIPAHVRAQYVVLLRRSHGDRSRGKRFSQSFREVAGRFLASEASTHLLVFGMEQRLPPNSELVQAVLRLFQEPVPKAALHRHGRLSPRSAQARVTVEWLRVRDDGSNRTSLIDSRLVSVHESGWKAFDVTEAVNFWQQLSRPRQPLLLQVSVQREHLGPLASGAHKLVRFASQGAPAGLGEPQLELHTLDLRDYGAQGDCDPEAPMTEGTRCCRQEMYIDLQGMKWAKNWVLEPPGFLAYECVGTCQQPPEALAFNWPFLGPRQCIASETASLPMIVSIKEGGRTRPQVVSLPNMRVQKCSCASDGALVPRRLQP

As to `COc1c(C)cc(-c2cc3c(c(CCc4ccccc4)n2)[Si](C(C)C)(C(C)C)O[C@H]3c2ccccc2)cc1C`, the composite z-score in experiment [1] is -0.52; in experiment [3], -0.124; in [4], 0.261; in experiment [5] it was 0.502; in experiment [6], 0.0136; in [7], 0.0008. Also, the composite z-score in experiment [8] is 0.0225; in experiment [9], -0.445; in experiment [10], -0.176. Also, the z-score in [2] was -3.84.

Take `CC[C@@H](O[Si](C#C[Si](C(C)C)(C(C)C)C(C)C)(C(C)C)C(C)C)c1cn(Cc2cccc(Cl)c2)nn1`: the composite z-score was 0.906 in experiment [1]; 0.374 in experiment [3]; 0.0371 in [4]; -0.461 in experiment [5]; -0.0194 in experiment [6]; -0.154 in [7]. For the same compound, the values for the composite z-score in experiment [8], in [9] and in [10] were -0.124, 0.403 and 0.485, respectively. In addition, the z-score in experiment [2] was -0.959.

As for `C=CC[C@]12N=C(c3ccc(OCCCO)cc3)O[C@H]1c1ccccc1N(CCC)C2=O`, the composite z-score is 0.685 in experiment [1]; 0.546 in experiment [3]; 0.117 in [4]; -0.267 in [5]; 0.0344 in experiment [6]; 0.187 in experiment [7]. Further, the composite z-score was found to be 0.993 in experiment [8], 1.46 in experiment [9] and 0.666 in experiment [10]. In addition, in experiment [2], the z-score was -1.99.

In the case of `CCCCCN1CC=CC23O[C@@H]4/C=C\CCCOC(=O)C4[C@H]2C(=O)N(CCCCCO)[C@@H]3C1=O` (stereo not given in full), the composite z-score in experiment [1] is -0.735; in experiment [3] it was -1.08; in experiment [4], -0.517; in experiment [5] it was -0.97; in [6] it was -0.224; in [7] it was 0.0121. Moreover, the composite z-score is -0.121 in experiment [8], -1.28 in [9] and -0.543 in experiment [10]. Also, the z-score in experiment [2] was -0.831.

For `C=C(C(=O)CC[C@@H](OC(=O)c1ccccc1-c1ccccc1C(=O)O)c1cccc(OCCO)c1)C(C)C`, the composite z-score was -0.635 in experiment [1]; 0.706 in experiment [3]; -0.367 in [4]; -0.692 in experiment [5]; -0.129 in experiment [6]; -0.0396 in experiment [7]. Further, the composite z-score is -0.248 in experiment [8], 3.26 in [9] and -0.11 in [10]. In addition, the z-score in experiment [2] is -3.06.

In the case of `C[C@@]1([C@@H](NS(=O)(=O)c2cccc3cccnc23)c2ccc(-c3ccccc3)cc2)C[C@H]1C1CCCCC1`, the composite z-score in experiment [1] was 0.917; in experiment [3], -0.504; in [4], 1.02; in [5], 1.38; in [6], 0.122; in [7], 1.05. Further, the composite z-score turned out to be 2 in experiment [8], 0.562 in experiment [9] and 0.33 in experiment [10]. Also, the z-score in experiment [2] is -0.479.

Regarding `CCCCC(=C=CC[C@@H](O)c1ccccc1OCCO)C[C@@H](O)c1ccccn1`, the composite z-score was 0.361 in experiment [1]; -0.139 in experiment [3]; -0.408 in experiment [4]; -0.669 in [5]; -0.113 in experiment [6]; -0.0904 in experiment [7]. The composite z-score in [8] is -0.108; in experiment [9], -0.194; in experiment [10], 0.888. Moreover, the z-score in experiment [2] is -1.61.

For `C=C(COC)C(=O)CC[C@H](OC(C)=O)c1ccccc1OCCO`, the composite z-score was 0.0337 in [1]; -0.0181 in experiment [3]; -0.714 in experiment [4]; -1.1 in experiment [5]; -0.15 in experiment [6]; -0.223 in [7]. Besides, the composite z-score in [8] was -0.397; in [9] it was 1.59; in experiment [10] it was -0.15. Also, the z-score in [2] is -1.94.

With `COCCCNC(=O)[C@]1(Cc2ccccc2N=[N+]=[N-])N=C(c2ccc(OCCCO)cc2)O[C@@H]1c1ccccc1`, the composite z-score in experiment [1] is 0.565; in [3] it was -0.263; in experiment [4], 2.24; in experiment [5], 0.908; in [6], -0.118; in [7] it was 0.0638. For the same compound, the figures for the composite z-score in experiment [8], in [9] and in [10] were -0.661, 1.69 and 2.32, respectively. For the same compound, the z-score in experiment [2] is -1.69.

As to `CCCC1(C(=O)OC)C=C2C(=C(C(C)C)C(=O)C2C)CN1` (stereo not given), the composite z-score in experiment [1] is -0.311; in experiment [3], -0.557; in [4], 0.312; in experiment [5] it was 0.771; in experiment [6], 0.0375; in experiment [7] it was 0.381. Further, the composite z-score was 0.658 in experiment [8], 2.29 in experiment [9] and -0.593 in experiment [10]. For the same compound, in experiment [2], the z-score was -0.808.

Regarding `COC(=O)C(CC#Cc1ccc2c(c1)[C@]1(C(=O)N2)[C@H](C(=O)N2CCCCCCC2)[C@H]2C(=O)O[C@H](c3ccccc3)[C@H](c3ccccc3)N2[C@@H]1c1ccc(OCCO)cc1)C(=O)OC`, the composite z-score in experiment [1] is 1.55; in experiment [3] it was 1.76; in experiment [4] it was 3.07; in experiment [5], 1.68; in experiment [6] it was 1.63; in experiment [7], 3.53. For the same compound, the composite z-score in experiment [8] is 3.7; in experiment [9] it was 6.05; in experiment [10], 4.36. Besides, the z-score in experiment [2] is -1.57.
